Reference: PubChem BioAssay (EPA / NIEHS)
The source made the active and inactive calls. How the source made its calls: active means hit-call score of the fitted dose curve at least 0.9, where 1 is the maximum; inactive means score below 0.9.

Columns and labels:
Conditions in all cases: mRNA level, 48 h; actives raise or lower the signal
[1] = read-out: Protein phosphatase 2A (PPP2R4), PTPA (gene 5524); experiment: LTEA_HepaRG_PPP2R4: Life Technologies and Expression Analysis (LTEA) Assay for Protein phosphatase 2A (PPP2R4) using HepaRG (AID 2283522)
Outline: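 Differentiated HepaRG cells in serum-free induction medium were exposed in duplicate for 48 h to eight concentrations, top 100 uM with half-log dilutions, in 0.5% DMSO. PPP2R4 mRNA was quantified by TaqMan qRT-PCR, normalized to ACTB, GAPDH and POLR2A.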

[2] = read-out: Phosphatase and tensin (PTEN), PTEN (gene 5728); experiment: LTEA_HepaRG_PTEN: Life Technologies and Expression Analysis (LTEA) Assay for Phosphatase and tensin (PTEN) using HepaRG (AID 2283523)
Outline: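 Differentiated human HepaRG cells, plated 48 h then switched to serum-free induction medium, were exposed in duplicate for 48 h to eight half-log concentrations up to 100 uM in 0.5% DMSO. PTEN mRNA measured by TaqMan qRT-PCR, normalized to ACTB/GAPDH/POLR2A, bidirectional fit versus DMSO.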

[3] = read-out: solute carrier (SLC22A1), SLC22A1 (gene 6580); experiment: LTEA_HepaRG_SLC22A1: Life Technologies and Expression Analysis (LTEA) Assay for solute carrier (SLC22A1) using HepaRG (AID 2283524)
Outline: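 Human HepaRG cells were plated 48 h, switched to serum-free induction medium, then exposed in duplicate for 48 h to 8-point half-log series from 100 uM in 0.5% DMSO. SLC22A1 mRNA measured by qRT-PCR, normalized to ACTB/GAPDH/POLR2A, fitted bidirectionally versus DMSO.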

[4] = read-out: Pyruvate Dehydrogenase Kinase 4 (PDK4), PDK4 (gene 5166); experiment: LTEA_HepaRG_PDK4: Life Technologies and Expression Analysis (LTEA) Assay for Pyruvate Dehydrogenase Kinase 4 (PDK4) using HepaRG (AID 2283525)
Outline: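 Differentiated human HepaRG cells, pre-cultured 48 h, were exposed in duplicate for 48 h in serum-free induction medium to eight half-log concentrations up to 100 uM in 0.5% DMSO. PDK4 mRNA was quantified by qRT-PCR, normalized to ACTB, GAPDH and POLR2A, bidirectional fitting versus DMSO.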

[5] = read-out: NAD(P)H dehydrogenase [quinone] 1 (NQO1), NQO1 (gene 1728); experiment: LTEA_HepaRG_NQO1: Life Technologies and Expression Analysis (LTEA) Assay for NAD(P)H dehydrogenase [quinone] 1 (NQO1) using HepaRG (AID 2283526)
Outline: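 Differentiated HepaRG cells, plated 48 h and then switched to serum-free induction medium, were exposed in duplicate for 48 h to 8-point half-log concentrations up to 100 uM in 0.5% DMSO. mRNA measured by qRT-PCR, normalized to ACTB, GAPDH, POLR2A; bidirectional fit versus DMSO.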

[6] = read-out: Nuclear factor erythroid 2-related factor 2 (Homo sapiens) (UniProt Q16236); experiment: LTEA_HepaRG_NFE2L2: Life Technologies and Expression Analysis (LTEA) Assay for Nuclear factor erythroid 2-related factor 2 (NFE2L2) Transcription Factor using HepaRG (AID 2283527)
Outline: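 Differentiated human HepaRG cells in serum-free induction medium were exposed for 48 h to eight concentrations (top 100 uM, half-log dilutions, 0.5% DMSO), in duplicate. NFE2L2 mRNA was quantified by TaqMan qRT-PCR, normalized to ACTB, GAPDH and POLR2A, with bidirectional fitting versus DMSO.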

[7] = read-out: succinate dehydrogenase complex iron sulfur subunit B (SDHB), SDHB (gene 6390); experiment: LTEA_HepaRG_SDHB: Life Technologies and Expression Analysis (LTEA) Assay for succinate dehydrogenase complex iron sulfur subunit B (SDHB) using HepaRG (AID 2283528)
Outline: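 Readout is SDHB transcript level by qRT-PCR, normalised to three housekeeping genes and fitted bidirectionally against 0.5% DMSO vehicle. Human HepaRG cells were treated for 48 h at up to 100 uM.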

[8] = read-out: Signal transducer and activator of transcription 3 (Homo sapiens) (UniProt P40763); experiment: LTEA_HepaRG_STAT3: Life Technologies and Expression Analysis (LTEA) Assay for Signal transducer and activator of transcription (STAT3) using HepaRG (AID 2283529)
Outline: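 Differentiated human HepaRG cells in serum-free induction medium were exposed in duplicate for 48 h to eight half-log concentrations up to 100 uM in 0.5% DMSO. STAT3 mRNA was quantified by TaqMan qRT-PCR, normalized to ACTB, GAPDH and POLR2A, and fitted bidirectionally against DMSO.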

[9] = read-out: solute carrier (SLCO1B1), SLCO1B1 (gene 10599); experiment: LTEA_HepaRG_SLCO1B1: Life Technologies and Expression Analysis (LTEA) Assay for solute carrier (SLCO1B1) using HepaRG (AID 2283530)
Outline: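 HepaRG, serum-free induction medium, 48 h dosing, 8-pt half-log from 100 uM, 0.5% DMSO vehicle, duplicates. Readout: SLCO1B1 mRNA, qRT-PCR, ACTB/GAPDH/POLR2A normalization; up or down fit vs DMSO.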

[10] = read-out: Nuclear factor NF-kappa-B p105 subunit (Homo sapiens) (UniProt P19838); experiment: LTEA_HepaRG_NFKB1: Life Technologies and Expression Analysis (LTEA) Assay for Nuclear Factor Kappa B Subunit 1 (NFKB1) using HepaRG (AID 2283521)
Outline: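 HepaRG, 48 h exposure; 8-pt half-log series from 100 uM in 0.5% DMSO; duplicates. Readout: NFKB1 mRNA by qRT-PCR (Fluidigm arrays), housekeeping-normalized. Gain/loss fit vs DMSO baseline.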

Measured: AC50

Nuclear factor erythroid 2-related factor 2 (Homo sapiens), sequence (Q16236 whole entry, looked up): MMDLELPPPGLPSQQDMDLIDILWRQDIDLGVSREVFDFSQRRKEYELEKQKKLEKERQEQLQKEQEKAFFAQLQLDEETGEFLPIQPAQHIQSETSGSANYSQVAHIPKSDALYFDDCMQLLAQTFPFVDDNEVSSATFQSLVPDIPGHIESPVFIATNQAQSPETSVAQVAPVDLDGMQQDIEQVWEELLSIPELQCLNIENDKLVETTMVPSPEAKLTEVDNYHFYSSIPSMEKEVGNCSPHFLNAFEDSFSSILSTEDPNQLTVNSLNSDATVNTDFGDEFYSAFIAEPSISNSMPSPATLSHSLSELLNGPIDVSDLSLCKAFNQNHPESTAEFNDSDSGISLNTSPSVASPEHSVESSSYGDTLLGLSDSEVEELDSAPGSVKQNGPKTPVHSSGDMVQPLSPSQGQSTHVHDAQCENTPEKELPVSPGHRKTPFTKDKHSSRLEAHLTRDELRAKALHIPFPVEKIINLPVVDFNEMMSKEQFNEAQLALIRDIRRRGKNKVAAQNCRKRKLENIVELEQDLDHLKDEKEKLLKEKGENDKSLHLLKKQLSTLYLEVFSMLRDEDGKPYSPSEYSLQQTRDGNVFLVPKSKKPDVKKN
Signal transducer and activator of transcription 3 (Homo sapiens), sequence (P40763 whole entry, looked up): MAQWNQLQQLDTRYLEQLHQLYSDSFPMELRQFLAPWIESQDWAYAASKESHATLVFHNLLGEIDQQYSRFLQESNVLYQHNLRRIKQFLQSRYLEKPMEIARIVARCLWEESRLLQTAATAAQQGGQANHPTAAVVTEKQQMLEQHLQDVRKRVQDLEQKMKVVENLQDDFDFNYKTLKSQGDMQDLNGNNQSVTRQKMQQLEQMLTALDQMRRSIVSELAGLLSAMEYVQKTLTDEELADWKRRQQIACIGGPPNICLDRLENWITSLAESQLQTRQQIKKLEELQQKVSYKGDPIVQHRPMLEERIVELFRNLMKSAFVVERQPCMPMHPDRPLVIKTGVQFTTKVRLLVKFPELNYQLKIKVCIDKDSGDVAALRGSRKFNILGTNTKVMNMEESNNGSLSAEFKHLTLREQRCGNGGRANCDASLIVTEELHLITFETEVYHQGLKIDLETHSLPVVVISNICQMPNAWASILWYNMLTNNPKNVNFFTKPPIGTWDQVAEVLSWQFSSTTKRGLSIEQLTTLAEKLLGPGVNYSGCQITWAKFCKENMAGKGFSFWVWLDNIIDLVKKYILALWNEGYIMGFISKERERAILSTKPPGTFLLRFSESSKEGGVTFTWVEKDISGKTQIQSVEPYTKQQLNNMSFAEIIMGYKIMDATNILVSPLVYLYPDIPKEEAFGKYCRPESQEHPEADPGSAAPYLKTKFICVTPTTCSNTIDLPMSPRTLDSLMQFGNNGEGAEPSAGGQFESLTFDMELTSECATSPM
Nuclear factor NF-kappa-B p105 subunit (Homo sapiens), sequence (P19838 whole entry, looked up): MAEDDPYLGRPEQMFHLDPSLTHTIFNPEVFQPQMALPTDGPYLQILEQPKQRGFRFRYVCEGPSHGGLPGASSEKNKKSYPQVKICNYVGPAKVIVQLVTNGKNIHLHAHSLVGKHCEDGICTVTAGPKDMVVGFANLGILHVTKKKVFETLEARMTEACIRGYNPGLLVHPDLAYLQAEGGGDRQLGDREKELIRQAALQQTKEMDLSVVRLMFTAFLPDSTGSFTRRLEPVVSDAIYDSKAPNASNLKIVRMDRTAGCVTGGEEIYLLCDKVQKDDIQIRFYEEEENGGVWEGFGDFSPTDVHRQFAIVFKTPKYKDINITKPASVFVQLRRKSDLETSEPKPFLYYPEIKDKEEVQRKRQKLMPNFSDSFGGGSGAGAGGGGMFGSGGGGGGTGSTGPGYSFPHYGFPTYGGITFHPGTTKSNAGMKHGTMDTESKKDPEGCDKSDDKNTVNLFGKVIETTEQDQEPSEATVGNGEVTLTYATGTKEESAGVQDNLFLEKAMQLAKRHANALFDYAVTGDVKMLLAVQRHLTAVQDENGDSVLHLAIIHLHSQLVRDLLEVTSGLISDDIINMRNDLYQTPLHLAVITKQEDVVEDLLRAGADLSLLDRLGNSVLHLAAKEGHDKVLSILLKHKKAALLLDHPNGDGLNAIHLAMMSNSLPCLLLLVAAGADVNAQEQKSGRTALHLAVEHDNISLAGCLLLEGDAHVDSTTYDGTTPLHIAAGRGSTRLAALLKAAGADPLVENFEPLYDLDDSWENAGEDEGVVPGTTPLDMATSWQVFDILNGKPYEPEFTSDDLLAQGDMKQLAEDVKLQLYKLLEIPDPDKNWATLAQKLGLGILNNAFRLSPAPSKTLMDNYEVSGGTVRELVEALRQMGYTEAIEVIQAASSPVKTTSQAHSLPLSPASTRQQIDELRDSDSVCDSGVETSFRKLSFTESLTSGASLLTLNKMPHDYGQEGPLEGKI

CN(C)c1ccc(C(=C2C=CC(=[N+](C)C)C=C2)c2ccc(N(C)C)cc2)cc1
active: [1] 12.9 µM | [2] 26.1 µM | [3] 3.62 µM | [4] 32.4 µM | [5] 5 µM | [6] 12.7 µM | [7] 11.1 µM | [8] 39.3 µM | [9] 4.64 µM

CCCCCCCCCCCC[N+](C)(C)C
active: [3] 91 µM | [4] 75.6 µM | [6] 76.9 µM | [9] 88.1 µM
inactive: all other assays above

CC1(C)NC(=O)N(c2ccc([N+](=O)[O-])c(C(F)(F)F)c2)C1=O
active: [3] 74.3 µM | [4] 80.1 µM | [7] 50 µM | [9] 69.3 µM
not listed: [10]
inactive: all other assays above

CCO[Si](CCCNC(N)=O)(OCC)OCC
not listed: [10]
inactive: all other assays above

O=C(Nc1ccc(Cl)cc1)Nc1ccc(Cl)c(Cl)c1
active: [10] 12.2 µM | [1] 21.3 µM | [2] 22.2 µM | [3] 17.4 µM | [4] 27 µM | [5] 17.8 µM | [7] 13.2 µM | [8] 14.2 µM | [9] 18.7 µM
inactive: [6]

CN(C)C(=O)C1(N2CCCCC2)CCN(CC[C@@]2(c3ccc(Cl)c(Cl)c3)CN(C(=O)c3ccccc3)CCO2)CC1
inactive: [2] | [4] | [5]
active: [10] 80.3 µM | [1] 27.2 µM | [3] 27.6 µM | [6] 47.2 µM | [7] 22.5 µM | [8] 47.2 µM | [9] 23.1 µM

O=c1[nH]sc2ccccc12
inactive: all assays above

Cc1cn([C@H]2C[C@H](N=[N+]=[N-])[C@@H](CO)O2)c(=O)[nH]c1=O
inactive: all assays above

CCCCCCCCCCCCO
not listed: [10]
inactive: all other assays above

CCCOC(=O)c1cc(O)c(O)c(O)c1
active: [4] 31.4 µM
not listed: [10]
inactive: all other assays above

CCN(CC)C(=O)c1cc(S(=O)(=O)Cc2ccccc2)c(N2CCC(c3ccccc3)CC2)cc1N(CC)CCN(C)C
active: [10] 28.1 µM | [2] 22.9 µM | [6] 29.1 µM | [9] 33.3 µM
not listed: [5]
inactive: all other assays above

Cc1ccc(C(C)C)cc1
not listed: [10]
inactive: all other assays above

CCCC(=O)OCCC(C)C
inactive: all assays above

CN1C(=O)N(c2ccccc2Br)Cc2cnc(Nc3ccc4c(c3)OCC(CO)O4)nc21 (stereo not given)
inactive: [1] | [2] | [5] | [6]
active: [10] 19.5 µM | [3] 35.2 µM | [4] 50 µM | [7] 12.2 µM | [8] 50 µM | [9] 80.9 µM

Cc1occc1C(=O)Nc1ccc(C(=O)N2CCC(F)(F)/C(=C\C(=O)N3CCC(N4CCCCC4)CC3)c3ccccc32)cc1
active: [3] 32.2 µM | [4] 50.3 µM
inactive: all other assays above

CC1=CC(=O)/C(=C(/C)O)C(=O)O1
not listed: [10]
inactive: all other assays above

Cc1c2ccccc2c(C)c2c1ccc1ccccc12
active: [3] 41.2 µM | [4] 56.6 µM | [6] 90.5 µM | [9] 59.5 µM
not listed: [2]
inactive: all other assays above

O=C1CCC(C2CCCCC2)CC1
not listed: [7]
inactive: all other assays above

CCCCOC(=O)CC(CC(=O)OCCCC)(OC(C)=O)C(=O)OCCCC
inactive: all assays above

Cc1cc2c(cc1C(F)(F)F)N(C(=O)Nc1ccc(Oc3cccnc3C)nc1)CC2
active: [3] 30.1 µM
inactive: all other assays above
